# From PubChem BioAssay (NCATS)
# Values joined by “and” are separate entries in the source; they are usually repeats but may differ in a detail not shown here. Equal entries are not always repeated. Results filed as inconclusive are left out. Some structures have more than one record in an assay (separate samples or runs), and their calls can disagree. Values without a mark were called inactive. Active and inactive are the calls of the source. Calls follow the shape of the dose curve; as a rule, active = well fitted curve in the direction sought with a large enough effect; inconclusive = small, poorly fitted or top-dose-only effect, or another doubt; inactive = no such curve, though single readings can be large; an effect the other way counts as inactive or inconclusive.
# Experiments:
# [1] = qHTS assay to identify inhibitors of the type 1 interferon - major histocompatibility complex class I in skeletal muscle: Counter screen cell viability and HiBit confirmation (AID 1347412); conditions: iHSKM muscle cells + IFN-b, HiBiT or CellTiter-Glo, 24 h; for activity change, negative = inhibition: at 45.9 µM (top of the series); as to all read-outs here: nearly all actives have a fitted effect of over 60% in size
# Method in brief: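 Duplicate plates, pinned identically: one read for HiBiT-tagged endogenous HLA-B luminescence, the other for ATP-content viability via CellTiter Glo. Cells were genome-engineered human myoblasts given 4 ng/ml IFN-b; compounds 12-pt, 1:3 from 46 uM final; 24 hr exposure.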
# [2] = Drug repurposing screens with cells derived from glioblastoma tumor samples (AID 1345199); conditions: GBM patient neurospheres viability, ATP luminescence, 48 h; also: nearly all actives have a fitted effect of over 40% in size
# Method in brief: (§1)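 Four patient lines of CD133+ GBM neurospheres were screened at several concentrations; hits were retested in those lines plus three slower-growing GBM lines, using 48-hour treatment and ATP-based viability.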
# [3] = tested on: astro; assay: as above; conditions: viability, ATP luminescence, 48 h; series mostly up to 45.9 µM
# Method in brief: as §1
# [4] = tested on: CAOV3; assay: Primary qHTS to identify gynecologic anti-cancer compounds using libraries of approved drugs and bioactive compounds (AID 1345084); conditions: Gynecologic cancer cell panel viability, ATPlite luminescence, 48 h; series mostly up to 57.5 µM; also: nearly all actives have a fitted effect of over 55% in size
# Method in brief: (§2)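 48 h compound exposure at 37 C, 5% CO2; five-point qHTS. ATPlite luminescence readout of cell ATP.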
# [5] = tested on: HeLa; assay: as above; conditions: Gynecologic cancer cell panel viability, ATPlite luminescence, 48 h; series mostly up to 57.5 µM
# Method in brief: as §2
# [6] = tested on: JEG-3; assay: as above; conditions: Gynecologic cancer cell panel viability, ATPlite luminescence, 48 h; series mostly up to 57.5 µM
# Method in brief: as §2
# [7] = tested on: OV90; assay: as above; conditions: Gynecologic cancer cell panel viability, ATPlite luminescence, 48 h; series mostly up to 57.5 µM
# Method in brief: as §2
# [8] = tested on: SKOV3; assay: as above; conditions: Gynecologic cancer cell panel viability, ATPlite luminescence, 48 h; series mostly up to 57.5 µM
# Method in brief: as §2
# [9] = tested on: Tov-21-G; assay: as above; conditions: Gynecologic cancer cell panel viability, ATPlite luminescence, 48 h; series mostly up to 57.5 µM
# Method in brief: as §2
# [10] = tested on: Tov112D; assay: as above; conditions: Gynecologic cancer cell panel viability, ATPlite luminescence, 48 h; series mostly up to 57.5 µM
# Method in brief: as §2
# [11] = tested on: CASKI; assay: as above; conditions: Gynecologic cancer cell panel viability, ATPlite luminescence, 48 h; series mostly up to 57.5 µM
# Method in brief: as §2
# [12] = tested on: Es-2; assay: as above; conditions: Gynecologic cancer cell panel viability, ATPlite luminescence, 48 h; series mostly up to 57.5 µM
# Method in brief: as §2
# [13] = tested on: Hek293T; assay: as above; conditions: Gynecologic cancer cell panel viability, ATPlite luminescence, 48 h, control line for the selectivity index; series mostly up to 57.5 µM
# Method in brief: as §2
# [14] = tested on: PA-1; assay: as above; conditions: Gynecologic cancer cell panel viability, ATPlite luminescence, 48 h; series mostly up to 57.5 µM
# Method in brief: as §2
# [15] = at 45.9 µM (top of the series), tumour line B
# [16] = at 45.9 µM (top of the series), tumour line D
# [17] = at 46.1 µM (top of the series), tumour line C
# [18] = at 46 µM (top of the series), tumour line A
# % is scaled to controls: 0 for no effect and ±100 for the full control effect; potency is read from the fitted curve at half-maximal effect.
smiles,measurement,setting,value
O=S(=O)(c1cccc2c(I)cccc12)N1CCCNCC1,"activity change, negative = inhibition",[1]; HiBiT,-4.28%
same,"activity change, negative = inhibition",[1]; Viability,-12.4%
CN1[C@@H](CC(=O)c2ccccc2)CCC[C@H]1C[C@H](O)c1ccccc1,"activity, negative = cell killing",[2]; [15],-7.77%
same,"activity, negative = cell killing",[2]; [16],-23.7%
same,"activity, negative = cell killing",[2]; [17],11.9%
same,Potency,[2]; tumour line A,10 µM (active)
same,Potency,[3],inactive
O=C(O)[C@H](O)[C@@H](O)[C@H](O)[C@H](O)CO,"activity, negative = cell killing",[2]; [15],-3.35% and -2.21%
same,"activity, negative = cell killing",[2]; [16],-11.3% and 8.58%
same,"activity, negative = cell killing",[2]; [18],-25.5% and -7.46%
same,"activity, negative = cell killing",[2]; [17],0.0662% and -1.71%
same,Potency,[3],inactive
CCOC(=O)N1CCN(/[N+]([O-])=N/Oc2ccc([N+](=O)[O-])cc2[N+](=O)[O-])CC1,Potency,[1]; HiBiT,6.25 µM (active)
same,"activity change, negative = inhibition",[1]; Viability,17.2%
O=C(NOCC1CC1)c1cc(Br)c(F)c(F)c1Nc1ccc(I)cc1Cl,"activity change, negative = inhibition",[1]; Viability,-18.5%
OCC1O[C@H]([S-])[C@H](O)[C@@H](O)[C@@H]1O.[Au+] (stereo partly drawn),"activity change, negative = inhibition",[1]; Viability,-5.66%
C[N+](C)(C)CCOP(=O)(O)OP(=O)([O-])OC[C@H]1O[C@@H](n2ccc(N)nc2=O)[C@H](O)[C@@H]1O,"activity, negative = cell killing",[2]; [15],-6.25% and -7.43%
same,"activity, negative = cell killing",[2]; [16],-2.69% and -5.13%
same,"activity, negative = cell killing",[2]; [18],-13.9%
same,"activity, negative = cell killing",[2]; [17],-5.84% and 8.06%
same,Potency,[3],inactive
CC(C)Cc1ccc([C@H](C)C(=O)O)cc1,"activity, negative = cell killing",[2]; [15],4.71%
same,"activity, negative = cell killing",[2]; [16],0.88%
same,"activity, negative = cell killing",[2]; [18],-14%
same,"activity, negative = cell killing",[2]; [17],8.55%
same,Potency,[3],inactive
CC[C@H]1OC(=O)[C@H](C)C(=O)[C@H](C)[C@@H](O[C@@H]2O[C@H](C)C[C@H](N(C)C)[C@H]2O)[C@](C)(OC)C[C@@H](C)C(=O)[C@H](C)[C@H]2N(CCCCn3cnc(-c4cccnc4)c3)C(=O)O[C@]12C,"activity, negative = cell killing",[2]; [15],-5.03%
same,"activity, negative = cell killing",[2]; [16],5.49%
same,"activity, negative = cell killing",[2]; [18],-23.7%
same,"activity, negative = cell killing",[2]; [17],5.5%
same,Potency,[3],inactive
Cc1nc2ccccc2n1Cc1ccc(Cl)cc1,Potency,[4],inactive
same,Potency,[5],inactive
same,Potency,[6],inactive
same,Potency,[7],8.91 µM (active)
same,Potency,[8],3.98 µM (active)
same,Potency,[9],inactive
same,Potency,[10],inactive
same,Potency,[3],3.16 µM (active)
O=C(O)/C=C/C(O)c1ccc(Cl)cc1 (stereo not drawn),"activity, negative = cell killing",[2]; [15],1.63%
same,"activity, negative = cell killing",[2]; [16],7.64%
same,"activity, negative = cell killing",[2]; [18],-31.6%
same,"activity, negative = cell killing",[2]; [17],1.95%
same,Potency,[3],inactive
O=C(O)COc1ccc(C(=O)c2cccs2)c(Cl)c1Cl,"activity, negative = cell killing",[2]; [15],-12.4% and -10%
same,"activity, negative = cell killing",[2]; [16],-10.2% and 1.54%
same,"activity, negative = cell killing",[2]; [18],-22.1% and -29.6%
same,"activity, negative = cell killing",[2]; [17],-20.3% and -8.25%
same,Potency,[3],inactive
C=CCN1C(=O)C(CC(C)C)NC1=S (stereo not drawn),"activity, negative = cell killing",[2]; [15],-28.5% and -13.5%
same,"activity, negative = cell killing",[2]; [16],-8.69% and -21.9%
same,"activity, negative = cell killing",[2]; [18],-6.38% and -35.5%
same,"activity, negative = cell killing",[2]; [17],-6.48% and -20.2%
same,Potency,[3],inactive
CC[C@H]1OC(=O)[C@H](C)[C@@H](O[C@H]2C[C@@](C)(OC)[C@@H](O)[C@H](C)O2)[C@H](C)[C@@H](O[C@@H]2O[C@H](C)C[C@H](N(C)C)[C@H]2O)[C@](C)(O)C[C@@H](C)C(=O)[C@H](C)[C@@H](O)[C@]1(C)O,"activity, negative = cell killing",[2]; [15],-22.6% and -12%
same,"activity, negative = cell killing",[2]; [16],-9.85% and -27.5%
same,"activity, negative = cell killing",[2]; [17],-1.15% and -24.2%
same,Potency,[3],inactive
CO[C@H]1C[C@@H]2CC[C@@H](C)[C@@](O)(O2)C(=O)C(=O)N2CCCC[C@H]2C(=O)O[C@H]([C@H](C)C[C@@H]2CC[C@@H](O)[C@H](OC)C2)CC(=O)[C@H](C)C=C(C)[C@@H](O)[C@@H](OC)C(=O)[C@H](C)C[C@H](C)/C=C/C=CC=C1C,Potency,[3],35.5 µM (active)
O=C(Nc1ccc2c(c1)CCN(Cc1ncn[nH]1)C2)c1ccccc1-c1ccc(C(F)(F)F)cc1,Potency,[4],inactive
same,Potency,[11],inactive
same,Potency,[12],inactive
same,Potency,[5],inactive
same,Potency,[13],inactive
same,Potency,[6],inactive
same,Potency,[7],inactive
same,Potency,[14],inactive
same,Potency,[9],inactive
same,Potency,[10],inactive
N=c1ccn2c(n1)O[C@H]1[C@H](O)[C@@H](CO)O[C@H]12,"activity, negative = cell killing",[2]; [16],-31.3%
same,"activity, negative = cell killing",[2]; [17],-5.87%
same,Potency,[3],inactive
CCOC(=O)C1=C(C)NC(C)=C(C(=O)OCC)C1c1c(F)c(F)c(F)c(F)c1F,"activity change, negative = inhibition",[1]; HiBiT,-2.44%
same,"activity change, negative = inhibition",[1]; Viability,9.02%
Cc1ccc(S(=O)(=O)/C=C/C#N)cc1,Potency,[1]; HiBiT,5.57 µM (active)
same,Potency,[1]; Viability,17.6 µM (active)
O=C(Nc1ccncc1)c1cc([N+](=O)[O-])ccc1Cl,Potency,[1]; HiBiT,15.7 µM (active)
same,"activity change, negative = inhibition",[1]; Viability,-27.4%
C=CC(N)CCC(=O)O (stereo not drawn),"activity, negative = cell killing",[2]; [15],-2.82%
same,"activity, negative = cell killing",[2]; [16],-18.8%
same,"activity, negative = cell killing",[2]; [18],-11.6%
same,"activity, negative = cell killing",[2]; [17],-7.65%
same,Potency,[3],inactive
CCCCCC[C@@H](O)C/C=C\CCCCCCCC(=O)O,"activity, negative = cell killing",[2]; [16],-4.78% and -10.9%
same,"activity, negative = cell killing",[2]; [18],-28%
same,"activity, negative = cell killing",[2]; [17],-19.3% and -4.11%
same,Potency,[2]; tumour line A,20 µM (active)
same,Potency,[3],inactive
C=C(Nc1ccc(OCC)cc1)Nc1ccc(OCC)cc1,"activity, negative = cell killing",[2]; [16],-18.8%
same,"activity, negative = cell killing",[2]; [17],-12.9%
same,Potency,[3],inactive
CO/N=C(\C(=O)N[C@@H]1C(=O)N2C(C(=O)O)=C(COC(C)=O)CS[C@H]12)c1csc(N)n1 (stereo in doubt),"activity, negative = cell killing",[2]; [15],-12.2%
same,"activity, negative = cell killing",[2]; [16],9.74%
same,"activity, negative = cell killing",[2]; [18],-20.5%
same,"activity, negative = cell killing",[2]; [17],-2.27%
same,Potency,[3],inactive
CC(C)(C)c1ccc(S(=O)(=O)/C=C/C#N)cc1,Potency,[1]; HiBiT,2.79 µM (active)
same,Potency,[1]; Viability,11.1 µM (active)
C[S+](CC[C@H](N)C(=O)O)C[C@H]1O[C@@H](n2cnc3c(N)ncnc32)[C@H](O)[C@@H]1O (stereo partly drawn),"activity, negative = cell killing",[2]; [15],4.03% and -13.3%
same,"activity, negative = cell killing",[2]; [16],-4.97% and -8.65%
same,"activity, negative = cell killing",[2]; [17],-29.2% and -23.1%
same,Potency,[2]; tumour line A,7.08 µM (active)
same,Potency,[3],inactive
